Columns and labels:
Assay in all cases: log2 ratio of Biotin-Ahx-Ub-VS probe labelling (fragment/DMSO); higher = less target engagement (more negative = stronger competition), active = hit call of the paper (q ≤ 0.05, log2 ratio ≤ -1)
Settings in all cases: compound concentration: 200 uM; treatment time: 3 h
USP42 = target: T1, USP42 (UniProt Q9H9J4)
T1 sequence (whole entry): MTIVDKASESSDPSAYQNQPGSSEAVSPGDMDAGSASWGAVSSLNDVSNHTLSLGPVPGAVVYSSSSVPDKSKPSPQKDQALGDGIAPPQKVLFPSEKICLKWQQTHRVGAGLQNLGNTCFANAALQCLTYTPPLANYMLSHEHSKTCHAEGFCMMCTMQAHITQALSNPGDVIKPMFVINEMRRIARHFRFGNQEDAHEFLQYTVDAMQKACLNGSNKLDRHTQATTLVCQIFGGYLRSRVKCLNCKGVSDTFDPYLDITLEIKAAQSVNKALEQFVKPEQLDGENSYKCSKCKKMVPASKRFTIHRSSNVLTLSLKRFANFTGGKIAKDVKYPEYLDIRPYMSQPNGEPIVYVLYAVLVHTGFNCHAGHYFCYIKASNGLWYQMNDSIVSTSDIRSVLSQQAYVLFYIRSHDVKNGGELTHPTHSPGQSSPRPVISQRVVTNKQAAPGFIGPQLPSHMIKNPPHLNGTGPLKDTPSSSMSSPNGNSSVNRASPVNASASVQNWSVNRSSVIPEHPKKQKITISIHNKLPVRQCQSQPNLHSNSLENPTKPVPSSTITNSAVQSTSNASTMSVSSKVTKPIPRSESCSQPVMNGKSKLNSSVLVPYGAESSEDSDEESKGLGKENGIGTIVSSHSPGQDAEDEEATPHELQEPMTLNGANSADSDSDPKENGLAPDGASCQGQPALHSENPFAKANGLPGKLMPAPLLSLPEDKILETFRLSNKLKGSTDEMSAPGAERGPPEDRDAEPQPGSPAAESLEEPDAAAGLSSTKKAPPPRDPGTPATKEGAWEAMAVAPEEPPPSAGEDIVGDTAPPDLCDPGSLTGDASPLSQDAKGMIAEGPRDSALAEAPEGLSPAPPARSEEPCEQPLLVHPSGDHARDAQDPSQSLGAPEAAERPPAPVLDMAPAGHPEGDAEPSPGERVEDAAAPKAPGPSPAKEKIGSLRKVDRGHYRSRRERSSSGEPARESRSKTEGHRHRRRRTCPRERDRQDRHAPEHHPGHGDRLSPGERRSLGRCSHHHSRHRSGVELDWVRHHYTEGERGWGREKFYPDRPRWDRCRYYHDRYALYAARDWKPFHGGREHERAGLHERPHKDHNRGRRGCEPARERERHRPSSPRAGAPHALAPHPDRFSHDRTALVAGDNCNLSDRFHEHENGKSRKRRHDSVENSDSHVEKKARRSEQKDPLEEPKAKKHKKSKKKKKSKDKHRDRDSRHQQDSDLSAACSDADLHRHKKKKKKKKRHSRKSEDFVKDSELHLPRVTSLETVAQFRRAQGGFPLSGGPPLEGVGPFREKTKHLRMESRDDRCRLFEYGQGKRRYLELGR
Procedure, shortened: (§1)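 Average log2 ratios of fragment over vehicle were obtained by unpaired t-test from global-median-normalised Spectronaut label-free quantities. Proteins with ≥2 unique peptides were included. HEK293T lysate (495 µg per sample) was treated in triplicate with fragment at 200 µM or vehicle for 3 h, then with Biotin-Ahx-Ub-VS at 0.5 µM final for 1 h, and labelled DUBs were NeutrAvidin-enriched and run by diaPASEF LC-MS/MS.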

USP46 = USP46 (UniProt P62068)
Procedure, shortened: as §1

USP47 = target: T2, USP47 (UniProt Q96K76)
T2 sequence (whole entry): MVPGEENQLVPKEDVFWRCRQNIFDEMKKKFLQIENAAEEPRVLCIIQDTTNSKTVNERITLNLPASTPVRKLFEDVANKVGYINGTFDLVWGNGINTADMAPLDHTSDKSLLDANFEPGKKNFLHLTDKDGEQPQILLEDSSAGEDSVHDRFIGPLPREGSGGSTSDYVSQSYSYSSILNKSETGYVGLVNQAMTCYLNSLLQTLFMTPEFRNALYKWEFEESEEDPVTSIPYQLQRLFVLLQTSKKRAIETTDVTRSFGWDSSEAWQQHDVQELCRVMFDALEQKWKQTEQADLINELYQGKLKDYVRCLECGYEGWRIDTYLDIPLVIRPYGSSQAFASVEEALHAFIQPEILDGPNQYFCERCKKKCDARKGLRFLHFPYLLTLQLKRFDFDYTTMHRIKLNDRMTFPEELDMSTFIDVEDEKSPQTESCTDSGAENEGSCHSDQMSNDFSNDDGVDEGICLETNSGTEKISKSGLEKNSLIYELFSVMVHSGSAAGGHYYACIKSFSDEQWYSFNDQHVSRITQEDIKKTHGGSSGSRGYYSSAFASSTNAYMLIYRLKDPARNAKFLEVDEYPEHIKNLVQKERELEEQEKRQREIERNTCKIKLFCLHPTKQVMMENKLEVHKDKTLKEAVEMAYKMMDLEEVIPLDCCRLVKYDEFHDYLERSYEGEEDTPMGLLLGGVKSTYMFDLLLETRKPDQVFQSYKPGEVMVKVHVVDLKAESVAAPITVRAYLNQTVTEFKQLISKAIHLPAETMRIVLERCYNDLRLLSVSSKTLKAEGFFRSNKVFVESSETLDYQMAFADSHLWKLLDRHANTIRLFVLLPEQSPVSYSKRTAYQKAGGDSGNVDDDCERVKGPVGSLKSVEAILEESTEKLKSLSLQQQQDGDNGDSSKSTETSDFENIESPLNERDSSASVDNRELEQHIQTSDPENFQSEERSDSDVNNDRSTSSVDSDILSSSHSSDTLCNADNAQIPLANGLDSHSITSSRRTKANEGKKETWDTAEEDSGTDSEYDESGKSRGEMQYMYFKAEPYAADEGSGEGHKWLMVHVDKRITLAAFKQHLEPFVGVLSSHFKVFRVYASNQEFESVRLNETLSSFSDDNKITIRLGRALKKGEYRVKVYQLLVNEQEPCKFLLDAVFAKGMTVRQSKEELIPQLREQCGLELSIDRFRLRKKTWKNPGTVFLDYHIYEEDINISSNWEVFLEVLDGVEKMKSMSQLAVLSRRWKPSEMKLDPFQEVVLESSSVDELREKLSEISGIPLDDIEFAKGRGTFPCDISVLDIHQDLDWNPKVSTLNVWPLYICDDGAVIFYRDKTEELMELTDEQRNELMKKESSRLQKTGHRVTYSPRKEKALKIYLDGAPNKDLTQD
Procedure, shortened: as §1

USP48 = target: T3, USP48 (UniProt Q86UV5)
T3 sequence (whole entry): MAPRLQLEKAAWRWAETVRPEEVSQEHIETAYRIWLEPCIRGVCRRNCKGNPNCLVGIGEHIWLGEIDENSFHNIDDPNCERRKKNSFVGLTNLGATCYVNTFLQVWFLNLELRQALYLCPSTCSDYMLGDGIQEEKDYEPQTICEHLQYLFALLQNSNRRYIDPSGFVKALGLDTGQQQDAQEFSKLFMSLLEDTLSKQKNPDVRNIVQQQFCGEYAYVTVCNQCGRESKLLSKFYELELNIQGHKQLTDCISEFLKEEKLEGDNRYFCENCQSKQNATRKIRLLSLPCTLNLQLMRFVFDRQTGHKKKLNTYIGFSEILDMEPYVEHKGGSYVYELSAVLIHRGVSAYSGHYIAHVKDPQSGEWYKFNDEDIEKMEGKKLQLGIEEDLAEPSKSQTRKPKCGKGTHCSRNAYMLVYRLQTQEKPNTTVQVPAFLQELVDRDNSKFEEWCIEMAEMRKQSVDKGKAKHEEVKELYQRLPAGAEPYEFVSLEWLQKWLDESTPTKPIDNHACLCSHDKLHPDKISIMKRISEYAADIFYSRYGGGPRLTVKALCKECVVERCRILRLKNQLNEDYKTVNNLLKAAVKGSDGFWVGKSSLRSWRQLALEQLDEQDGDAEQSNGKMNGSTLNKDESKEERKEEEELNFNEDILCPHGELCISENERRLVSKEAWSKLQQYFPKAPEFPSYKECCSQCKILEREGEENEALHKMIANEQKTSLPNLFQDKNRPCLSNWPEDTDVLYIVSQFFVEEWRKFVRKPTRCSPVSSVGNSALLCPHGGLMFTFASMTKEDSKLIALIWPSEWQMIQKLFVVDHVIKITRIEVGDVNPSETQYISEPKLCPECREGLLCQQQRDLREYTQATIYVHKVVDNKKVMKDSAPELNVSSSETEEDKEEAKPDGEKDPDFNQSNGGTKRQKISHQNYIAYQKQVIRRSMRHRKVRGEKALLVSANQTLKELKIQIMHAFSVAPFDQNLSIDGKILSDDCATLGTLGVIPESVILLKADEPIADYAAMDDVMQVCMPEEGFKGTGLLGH
Procedure, shortened: as §1

USP5 = target: T4, USP5 (UniProt P45974)
T4 sequence (whole entry): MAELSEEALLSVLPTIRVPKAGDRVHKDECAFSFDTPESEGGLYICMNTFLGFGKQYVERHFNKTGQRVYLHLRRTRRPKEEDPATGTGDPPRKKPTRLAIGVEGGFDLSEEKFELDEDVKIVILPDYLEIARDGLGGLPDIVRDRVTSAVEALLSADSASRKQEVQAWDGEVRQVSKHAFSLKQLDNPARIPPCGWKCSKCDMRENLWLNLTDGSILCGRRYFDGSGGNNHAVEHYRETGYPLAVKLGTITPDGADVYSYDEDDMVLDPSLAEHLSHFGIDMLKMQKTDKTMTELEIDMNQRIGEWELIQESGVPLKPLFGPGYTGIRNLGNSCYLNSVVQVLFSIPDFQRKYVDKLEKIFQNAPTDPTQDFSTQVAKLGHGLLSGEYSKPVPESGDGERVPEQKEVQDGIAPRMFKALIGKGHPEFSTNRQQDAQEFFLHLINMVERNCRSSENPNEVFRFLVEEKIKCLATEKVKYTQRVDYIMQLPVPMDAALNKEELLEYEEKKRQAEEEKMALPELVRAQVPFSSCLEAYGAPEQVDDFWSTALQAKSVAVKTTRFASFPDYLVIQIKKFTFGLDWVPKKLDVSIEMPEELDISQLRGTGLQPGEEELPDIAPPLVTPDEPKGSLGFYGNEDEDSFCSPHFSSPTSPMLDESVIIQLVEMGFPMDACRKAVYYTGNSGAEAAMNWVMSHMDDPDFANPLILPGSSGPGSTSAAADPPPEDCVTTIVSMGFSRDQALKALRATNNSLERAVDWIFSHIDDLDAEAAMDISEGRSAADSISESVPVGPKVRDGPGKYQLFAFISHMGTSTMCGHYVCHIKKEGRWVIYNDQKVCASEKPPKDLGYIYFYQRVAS
Procedure, shortened: as §1

USP54 = USP54 (UniProt Q70EL1)
Procedure, shortened: as §1

USP7 = USP7 (UniProt Q93009)
Procedure, shortened: as §1

USP8 = target: T5, USP8 (UniProt P40818)
T5 sequence (whole entry): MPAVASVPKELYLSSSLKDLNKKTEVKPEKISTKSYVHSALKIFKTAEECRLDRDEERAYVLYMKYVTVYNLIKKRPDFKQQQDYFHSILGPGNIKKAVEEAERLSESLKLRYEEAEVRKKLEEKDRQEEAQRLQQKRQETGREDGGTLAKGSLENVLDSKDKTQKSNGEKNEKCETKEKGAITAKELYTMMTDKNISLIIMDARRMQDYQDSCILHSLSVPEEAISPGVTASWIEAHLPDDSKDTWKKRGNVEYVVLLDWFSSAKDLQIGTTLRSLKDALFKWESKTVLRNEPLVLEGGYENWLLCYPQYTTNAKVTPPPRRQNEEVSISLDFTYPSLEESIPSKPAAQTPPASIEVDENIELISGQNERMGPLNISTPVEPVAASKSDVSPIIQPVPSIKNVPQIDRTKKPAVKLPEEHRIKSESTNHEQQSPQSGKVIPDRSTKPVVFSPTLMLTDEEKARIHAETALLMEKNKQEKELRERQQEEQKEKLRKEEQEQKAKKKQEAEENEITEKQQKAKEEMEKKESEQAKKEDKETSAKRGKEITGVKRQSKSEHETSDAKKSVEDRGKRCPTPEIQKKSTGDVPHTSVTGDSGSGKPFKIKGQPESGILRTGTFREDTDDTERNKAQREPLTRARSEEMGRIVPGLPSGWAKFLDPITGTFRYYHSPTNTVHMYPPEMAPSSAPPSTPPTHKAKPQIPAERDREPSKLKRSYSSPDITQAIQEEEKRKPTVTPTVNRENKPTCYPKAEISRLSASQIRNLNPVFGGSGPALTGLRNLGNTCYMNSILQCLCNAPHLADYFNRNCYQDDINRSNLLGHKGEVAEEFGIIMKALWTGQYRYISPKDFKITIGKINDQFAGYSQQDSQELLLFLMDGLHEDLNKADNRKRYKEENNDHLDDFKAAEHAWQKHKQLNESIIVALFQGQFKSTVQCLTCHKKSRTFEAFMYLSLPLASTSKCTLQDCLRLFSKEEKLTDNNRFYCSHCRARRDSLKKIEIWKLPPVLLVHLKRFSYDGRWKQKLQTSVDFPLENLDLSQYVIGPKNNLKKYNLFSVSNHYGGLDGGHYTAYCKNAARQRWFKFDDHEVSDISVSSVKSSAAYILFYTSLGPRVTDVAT
Procedure, shortened: as §1

USP9X = USP9X (UniProt Q93008)
Procedure, shortened: as §1

UniProt O00487 = target: UniProt O00487
Procedure, shortened: as §1

Measured: log2 ratio of Biotin-Ahx-Ub-VS probe labelling

Sequence of USP9X (Q93008 whole entry): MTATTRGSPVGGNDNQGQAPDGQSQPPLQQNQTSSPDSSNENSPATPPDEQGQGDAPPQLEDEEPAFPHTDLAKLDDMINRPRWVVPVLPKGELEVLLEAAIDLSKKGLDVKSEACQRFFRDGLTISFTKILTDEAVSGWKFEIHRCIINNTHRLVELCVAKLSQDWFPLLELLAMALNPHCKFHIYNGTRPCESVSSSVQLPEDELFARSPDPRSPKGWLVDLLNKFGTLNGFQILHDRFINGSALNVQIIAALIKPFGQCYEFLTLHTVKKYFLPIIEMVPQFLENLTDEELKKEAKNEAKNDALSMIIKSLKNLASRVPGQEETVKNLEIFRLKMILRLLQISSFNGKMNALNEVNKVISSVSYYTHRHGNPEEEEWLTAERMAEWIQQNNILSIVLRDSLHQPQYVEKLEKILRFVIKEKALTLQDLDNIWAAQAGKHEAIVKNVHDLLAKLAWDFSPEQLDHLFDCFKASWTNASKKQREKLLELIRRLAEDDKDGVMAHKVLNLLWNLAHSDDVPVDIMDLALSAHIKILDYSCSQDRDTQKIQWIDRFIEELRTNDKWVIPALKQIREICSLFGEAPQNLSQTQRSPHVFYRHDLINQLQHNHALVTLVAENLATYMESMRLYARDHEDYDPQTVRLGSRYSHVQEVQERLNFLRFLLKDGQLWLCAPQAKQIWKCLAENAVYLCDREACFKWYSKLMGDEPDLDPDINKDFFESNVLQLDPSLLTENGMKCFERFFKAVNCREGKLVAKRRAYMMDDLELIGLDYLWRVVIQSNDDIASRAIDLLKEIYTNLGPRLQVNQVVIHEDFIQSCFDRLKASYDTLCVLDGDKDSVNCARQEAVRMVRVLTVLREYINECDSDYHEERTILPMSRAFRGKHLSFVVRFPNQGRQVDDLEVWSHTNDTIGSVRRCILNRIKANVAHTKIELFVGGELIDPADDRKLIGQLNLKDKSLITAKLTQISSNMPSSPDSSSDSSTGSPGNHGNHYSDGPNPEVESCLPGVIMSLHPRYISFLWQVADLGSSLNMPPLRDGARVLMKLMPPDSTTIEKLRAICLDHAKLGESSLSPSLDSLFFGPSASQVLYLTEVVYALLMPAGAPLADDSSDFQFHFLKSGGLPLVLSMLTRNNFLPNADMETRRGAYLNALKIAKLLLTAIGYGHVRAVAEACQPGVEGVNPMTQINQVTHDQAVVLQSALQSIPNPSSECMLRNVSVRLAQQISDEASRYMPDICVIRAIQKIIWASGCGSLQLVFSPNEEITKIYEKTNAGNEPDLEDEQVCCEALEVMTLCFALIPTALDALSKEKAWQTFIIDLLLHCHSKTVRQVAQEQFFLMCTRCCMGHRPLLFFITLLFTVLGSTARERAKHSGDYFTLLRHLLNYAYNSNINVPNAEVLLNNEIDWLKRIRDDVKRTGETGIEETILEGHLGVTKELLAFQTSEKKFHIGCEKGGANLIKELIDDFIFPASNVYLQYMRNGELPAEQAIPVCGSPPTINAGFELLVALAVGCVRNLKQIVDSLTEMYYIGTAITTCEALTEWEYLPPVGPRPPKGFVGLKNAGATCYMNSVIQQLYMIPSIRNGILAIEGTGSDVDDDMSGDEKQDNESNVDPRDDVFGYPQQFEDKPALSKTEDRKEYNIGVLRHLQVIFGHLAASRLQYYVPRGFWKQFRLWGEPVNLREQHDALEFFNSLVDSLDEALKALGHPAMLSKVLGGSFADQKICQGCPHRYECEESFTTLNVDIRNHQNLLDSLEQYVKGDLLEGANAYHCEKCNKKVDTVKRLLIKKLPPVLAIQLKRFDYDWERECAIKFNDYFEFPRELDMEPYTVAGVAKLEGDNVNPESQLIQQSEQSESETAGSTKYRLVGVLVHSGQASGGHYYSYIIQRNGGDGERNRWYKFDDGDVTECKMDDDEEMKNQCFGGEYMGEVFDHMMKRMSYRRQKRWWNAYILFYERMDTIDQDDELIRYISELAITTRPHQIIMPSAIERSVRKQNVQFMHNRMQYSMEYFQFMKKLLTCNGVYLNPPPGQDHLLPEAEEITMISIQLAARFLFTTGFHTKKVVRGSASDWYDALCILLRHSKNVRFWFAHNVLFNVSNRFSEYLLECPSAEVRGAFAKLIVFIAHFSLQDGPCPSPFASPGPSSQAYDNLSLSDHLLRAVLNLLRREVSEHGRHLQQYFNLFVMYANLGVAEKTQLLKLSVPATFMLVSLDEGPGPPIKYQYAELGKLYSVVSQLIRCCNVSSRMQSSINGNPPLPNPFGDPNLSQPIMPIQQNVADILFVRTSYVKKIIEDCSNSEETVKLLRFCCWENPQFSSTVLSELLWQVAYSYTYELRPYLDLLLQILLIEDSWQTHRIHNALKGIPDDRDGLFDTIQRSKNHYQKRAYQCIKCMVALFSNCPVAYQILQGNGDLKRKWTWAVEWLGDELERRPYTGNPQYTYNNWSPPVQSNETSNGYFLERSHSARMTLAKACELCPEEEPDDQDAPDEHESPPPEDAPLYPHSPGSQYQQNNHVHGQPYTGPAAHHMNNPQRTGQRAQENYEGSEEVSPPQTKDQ
Sequence of USP7 (Q93009 whole entry, looked up): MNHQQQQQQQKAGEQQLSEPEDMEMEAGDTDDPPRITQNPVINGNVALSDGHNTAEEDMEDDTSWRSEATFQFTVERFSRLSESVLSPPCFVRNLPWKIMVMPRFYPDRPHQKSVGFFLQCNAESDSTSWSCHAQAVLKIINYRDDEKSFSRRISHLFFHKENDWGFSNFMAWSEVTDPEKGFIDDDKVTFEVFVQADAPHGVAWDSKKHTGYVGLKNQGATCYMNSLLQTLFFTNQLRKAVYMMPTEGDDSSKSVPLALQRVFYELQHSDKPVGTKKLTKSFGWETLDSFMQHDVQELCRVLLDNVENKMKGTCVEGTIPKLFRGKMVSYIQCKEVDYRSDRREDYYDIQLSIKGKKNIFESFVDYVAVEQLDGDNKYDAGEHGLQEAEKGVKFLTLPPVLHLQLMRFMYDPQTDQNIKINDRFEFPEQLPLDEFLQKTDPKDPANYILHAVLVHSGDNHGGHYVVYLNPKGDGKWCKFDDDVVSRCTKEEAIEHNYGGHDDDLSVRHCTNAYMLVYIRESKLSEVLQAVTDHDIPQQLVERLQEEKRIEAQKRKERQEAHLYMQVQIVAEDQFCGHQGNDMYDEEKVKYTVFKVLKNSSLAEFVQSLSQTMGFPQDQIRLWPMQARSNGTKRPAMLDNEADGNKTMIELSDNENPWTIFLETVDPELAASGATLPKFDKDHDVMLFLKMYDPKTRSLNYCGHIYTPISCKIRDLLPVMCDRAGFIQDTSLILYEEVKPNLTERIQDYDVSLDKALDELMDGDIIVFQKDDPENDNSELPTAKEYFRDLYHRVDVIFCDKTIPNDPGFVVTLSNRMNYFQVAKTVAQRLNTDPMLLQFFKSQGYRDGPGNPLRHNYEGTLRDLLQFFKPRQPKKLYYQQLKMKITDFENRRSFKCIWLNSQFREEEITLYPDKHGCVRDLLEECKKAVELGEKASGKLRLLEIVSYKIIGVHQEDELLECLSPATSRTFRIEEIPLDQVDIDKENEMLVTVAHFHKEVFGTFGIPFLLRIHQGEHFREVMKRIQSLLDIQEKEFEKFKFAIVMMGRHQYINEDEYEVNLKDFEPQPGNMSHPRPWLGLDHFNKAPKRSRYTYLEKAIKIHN
Sequence of UniProt O00487 (O00487 whole entry): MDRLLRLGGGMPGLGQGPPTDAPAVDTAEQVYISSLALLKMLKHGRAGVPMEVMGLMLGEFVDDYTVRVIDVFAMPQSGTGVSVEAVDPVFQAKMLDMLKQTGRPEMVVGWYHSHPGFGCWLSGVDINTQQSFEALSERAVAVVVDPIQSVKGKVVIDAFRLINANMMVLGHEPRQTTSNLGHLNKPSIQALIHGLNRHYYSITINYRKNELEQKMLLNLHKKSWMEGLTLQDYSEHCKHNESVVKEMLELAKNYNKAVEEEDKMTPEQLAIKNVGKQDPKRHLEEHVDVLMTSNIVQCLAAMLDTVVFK
Sequence of USP46 (P62068 whole entry): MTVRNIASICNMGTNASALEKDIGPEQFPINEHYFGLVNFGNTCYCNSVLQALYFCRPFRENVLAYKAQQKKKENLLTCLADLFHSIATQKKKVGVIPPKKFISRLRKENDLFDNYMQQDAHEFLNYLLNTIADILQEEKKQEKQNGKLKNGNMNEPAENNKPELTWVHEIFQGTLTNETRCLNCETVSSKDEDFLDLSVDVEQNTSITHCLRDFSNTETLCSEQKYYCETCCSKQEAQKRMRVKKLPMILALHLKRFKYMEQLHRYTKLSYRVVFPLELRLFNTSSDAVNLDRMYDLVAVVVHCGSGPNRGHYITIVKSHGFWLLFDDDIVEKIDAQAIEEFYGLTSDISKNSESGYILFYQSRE

Cc1cc(Cl)ccc1NC(=O)CCl
inactive: USP42 -0.0727 | USP46 -0.0701 | USP47 -0.176 | USP48 -0.173 | USP5 -0.0552 | USP54 -0.075 | USP7 -0.304 | USP8 0.0468 | USP9X -0.0827 | UniProt O00487 -0.165

Source: the supplement of paper PMC11732987, “Enantioselective OTUD7B fragment discovery through chemoproteomics screening and high-throughput optimisation” (Communications Chemistry, 2025)
